# Read-outs that look alike come from different tables or passages of the source.
# Experiments:
# ABL1 = system: ABL1; design: species or system human, MV4-11 + K-562 + COLO205 + SK-N-BE2 + OVCAR-8; settings: read-out: apparent Kd; compound concentrations: 100 nM and 1000 nM (sheet 'Samples'), CATDS: 2.9086276614824699E-2; n = 1
# ABL2 = system: ABL2; design: species or system human, MV4-11 + K-562 + COLO205 + SK-N-BE2 + OVCAR-8; settings: read-out: apparent Kd; compound concentrations: 100 nM and 1000 nM (sheet 'Samples'), CATDS: 3.5730235281971501E-2; n = 1
# BCR = system: BCR; design: species or system human, MV4-11 + K-562 + COLO205 + SK-N-BE2 + OVCAR-8; settings: read-out: apparent Kd; compound concentrations: 100 nM and 1000 nM (sheet 'Samples'), CATDS: 6.7644332106689603E-2; n = 1
# GAK = system: GAK; design: species or system human, MV4-11 + K-562 + COLO205 + SK-N-BE2 + OVCAR-8; settings: read-out: apparent Kd; compound concentrations: 100 nM and 1000 nM (sheet 'Samples'), CATDS: 4.3663241287780298E-2; n = 1
# RET = system: RET; design: species or system human, MV4-11 + K-562 + COLO205 + SK-N-BE2 + OVCAR-8; settings: read-out: apparent Kd; compound concentrations: 100 nM and 1000 nM (sheet 'Samples'), CATDS: 4.9371716156535399E-2; n = 1
# RIPK2 = system: RIPK2; design: species or system human, MV4-11 + K-562 + COLO205 + SK-N-BE2 + OVCAR-8; settings: read-out: apparent Kd, compound concentrations: 100 nM and 1000 nM (sheet 'Samples'), n = 1
# RIPK3 = system: RIPK3; design: species or system human, MV4-11 + K-562 + COLO205 + SK-N-BE2 + OVCAR-8; settings: read-out: apparent Kd; compound concentrations: 100 nM and 1000 nM (sheet 'Samples'), CATDS: 4.4642127518175201E-2; n = 1
# AAK1 = system: AAK1; design: species or system human, MV4-11 + K-562 + COLO205 + SK-N-BE2 + OVCAR-8; settings: read-out: apparent Kd, compound concentrations: 100 nM and 1000 nM (sheet 'Samples'), n = 1
# CLK1 = system: CLK1; design: species or system human, MV4-11 + K-562 + COLO205 + SK-N-BE2 + OVCAR-8; settings: read-out: apparent Kd, compound concentrations: 100 nM and 1000 nM (sheet 'Samples'), n = 1
# CLK4 = system: CLK4; design: species or system human, MV4-11 + K-562 + COLO205 + SK-N-BE2 + OVCAR-8; settings: read-out: apparent Kd, compound concentrations: 100 nM and 1000 nM (sheet 'Samples'), n = 1
# CSNK2A1;CSNK2A3 = system: CSNK2A1;CSNK2A3; design: species or system human, MV4-11 + K-562 + COLO205 + SK-N-BE2 + OVCAR-8; settings: read-out: apparent Kd, compound concentrations: 100 nM and 1000 nM (sheet 'Samples'), n = 1
# CSNK2A2 = system: CSNK2A2; design: species or system human, MV4-11 + K-562 + COLO205 + SK-N-BE2 + OVCAR-8; settings: read-out: apparent Kd, compound concentrations: 100 nM and 1000 nM (sheet 'Samples'), n = 1
# Q6ZSR9 = Q6ZSR9 (human, UniProt Q6ZSR9); design: species or system MV4-11 + K-562 + COLO205 + SK-N-BE2 + OVCAR-8; settings: read-out: apparent Kd, compound concentrations: 100 nM and 1000 nM (sheet 'Samples'), n = 1
# Chain of Q6ZSR9 (Q6ZSR9 whole entry, looked up): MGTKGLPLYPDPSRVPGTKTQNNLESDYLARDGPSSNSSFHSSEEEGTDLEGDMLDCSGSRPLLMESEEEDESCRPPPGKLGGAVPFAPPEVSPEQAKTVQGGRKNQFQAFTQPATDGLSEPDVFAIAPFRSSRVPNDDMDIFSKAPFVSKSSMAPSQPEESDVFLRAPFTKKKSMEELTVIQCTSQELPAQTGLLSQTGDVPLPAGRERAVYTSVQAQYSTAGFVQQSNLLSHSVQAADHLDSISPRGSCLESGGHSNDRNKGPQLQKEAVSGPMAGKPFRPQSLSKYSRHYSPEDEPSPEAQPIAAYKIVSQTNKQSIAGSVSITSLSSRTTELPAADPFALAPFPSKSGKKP
structure (smiles),measurement,setting,value
Cc1ccc(O)cc1Nc1ccnc2cc(-c3ccccn3)ccc12.Cl [GW440139A],potency estimated from few doses,ABL1,609 nM
same,potency estimated from few doses,ABL2,238 nM
same,potency estimated from few doses,BCR,40.7 nM
same,potency estimated from few doses,GAK,121 nM
same,potency estimated from few doses,RET,85.8 nM
same,potency estimated from few doses,RIPK2; CATDS: 3.9139887822916601E-2,171 nM
same,potency estimated from few doses,RIPK3,114 nM
O=C1N=C(NCc2ccccc2)S/C1=C\c1ccc2ncccc2c1 [RO4442080-000],potency estimated from few doses,AAK1; CATDS: 8.89289230622759E-2,1380 nM
same,potency estimated from few doses,CLK1; CATDS: 0.13842928601840401,521 nM
same,potency estimated from few doses,CLK4; CATDS: 0.11834941417905,701 nM
same,potency estimated from few doses,CSNK2A1;CSNK2A3; CATDS: 0.15313565978355501,438 nM
same,potency estimated from few doses,CSNK2A2; CATDS: 0.175887275734743,351 nM
same,potency estimated from few doses,Q6ZSR9; CATDS: 0.110093670656788,815 nM
O=C1N=C(NCC(CO)c2ccccc2)S/C1=C\c1ccc2ncccc2c1 (centres unmarked) [RO4582641-000],potency estimated from few doses,AAK1; CATDS: 0.17753366584660099,89.4 nM
same,potency estimated from few doses,CLK1; CATDS: 0.190725453373879,79.6 nM
same,potency estimated from few doses,CLK4; CATDS: 7.8741262727809305E-2,590 nM
same,potency estimated from few doses,CSNK2A1;CSNK2A3; CATDS: 0.138008161076002,140 nM
same,potency estimated from few doses,CSNK2A2; CATDS: 0.126393310474474,167 nM
same,potency estimated from few doses,Q6ZSR9; CATDS: 0.16856489309537501,97.6 nM
same,potency estimated from few doses,RIPK2; CATDS: 7.9715899202970897E-2,565 nM
COc1ccc(CNC(=O)NC2CCN(c3ccnc(Nc4cc(OC)c(OC)c(OC)c4)n3)C2)cc1 (centres unmarked) [GSK1379748A],potency estimated from few doses,AAK1; CATDS: 0.347671640618193,1680 nM
same,potency estimated from few doses,Q6ZSR9; CATDS: 0.34499454920455003,1710 nM
O=C1N=C(N[C@@H](CO)c2ccccc2)S/C1=C\c1ccc2ncccc2c1 [RO4554340-000],potency estimated from few doses,AAK1; CATDS: 0.158998542924943,1190 nM
same,potency estimated from few doses,CLK1; CATDS: 0.44812709075051699,156 nM
same,potency estimated from few doses,CLK4; CATDS: 0.232280366030543,478 nM
same,potency estimated from few doses,Q6ZSR9; CATDS: 0.16133585717123999,1140 nM
